CYP2C19 activ – human CYP2C19 activators, primary screen, biochemical, luminescence; Cytochrome P450 2C19 (Homo sapiens), P33261; recombinant CYP2C19, luciferin-H EGE luminescence; hits give high values; 0 = fully inhibited enzyme, 1 = untreated enzyme; activation factor at 5 µM; 96,000 tested, under 10 active; AID 1025, 2008;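 active = activation factor of at least 2 at 5 µM in the primary screen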;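 also: 0 = wells with 2.5 mM tranylcypromine and 1 = vehicle-only wells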
CYP2C19 inh – blockers of cytochrome P450 2C19 activity – biochemical, luminescence, ADME assay, primary screen. inhibition, % at 5 µM. AID 778, 2007. CYP2C19 Supersomes, luciferin-H EGE luminescence, 30 min. P33261. hit rate 21% among 96,000;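 active = CYP2C19 inhibition above a set limit at 5 µM in the primary screen, cut at about 50% in these data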;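 also: plate controls were negative control wells for no effect and 2.5 mM tranylcypromine positive control for full effect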
CYP2C9 inh – blockers of cytochrome P450 2C9 activity – biochemical, luminescence, ADME assay, primary screen; CYP2C9 Supersomes, luciferin-H conversion; inhibition, % at 5 µM; P11712; hit rate 20% among 96,000; AID 777, 2007;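 active = blocking of liver enzyme CYP2C9 beyond about 50% at 5 µM, limit read from the data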
CYP2C9 activ – human CYP2C9 activators, primary screen, biochemical, luminescence. hit rate 1.4% among 96,000. Cytochrome P450 2C9 (Homo sapiens), P11712. recombinant CYP2C9, luciferin-H conversion; hits give high values; factor 1 = untreated enzyme, 0 = blocked. activation factor at 5 µM;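 active = activation factor of 2 or more for CYP2C9 at a 5 µM dose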;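 also: 0 = sulfaphenazole-blocked wells and 1 = vehicle-only wells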
sEH inhibitor – soluble epoxide hydrolase inhibitors, primary screen, biochemical, human sEH; hit rate 0.34% among 91,000; AID 707, 2007; recombinant human sEH enzymatic activity assay; Bifunctional epoxide hydrolase 2 (Homo sapiens), P34913; inhibition, % at 2 µM; in the data active = inhibition above about 80%
Target sequence (P34913 whole entry, looked up): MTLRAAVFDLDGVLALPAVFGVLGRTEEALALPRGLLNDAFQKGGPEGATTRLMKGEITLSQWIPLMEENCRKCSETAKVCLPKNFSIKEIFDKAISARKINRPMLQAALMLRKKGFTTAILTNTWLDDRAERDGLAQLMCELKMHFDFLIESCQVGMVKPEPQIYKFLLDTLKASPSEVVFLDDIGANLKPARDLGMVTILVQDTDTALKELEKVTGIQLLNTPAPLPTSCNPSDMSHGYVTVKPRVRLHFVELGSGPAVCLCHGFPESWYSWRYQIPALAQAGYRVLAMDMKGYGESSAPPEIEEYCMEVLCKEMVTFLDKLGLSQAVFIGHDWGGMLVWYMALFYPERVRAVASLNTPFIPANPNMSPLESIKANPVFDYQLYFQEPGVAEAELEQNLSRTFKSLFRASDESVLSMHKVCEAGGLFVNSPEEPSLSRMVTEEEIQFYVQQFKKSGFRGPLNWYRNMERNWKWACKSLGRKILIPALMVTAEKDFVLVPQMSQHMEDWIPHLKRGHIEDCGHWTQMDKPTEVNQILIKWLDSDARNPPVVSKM
sEH act – soluble epoxide hydrolase activators, primary screen, biochemical, human sEH; Bifunctional epoxide hydrolase 2 (Homo sapiens), P34913; purified human sEH enzymatic activity, activator screen; activation, % at 2 µM; hit rate 0.04% among 91,000; in the data active = activation above about 37%
Starred values were filed as active, the others as inactive; . = not tested or not shown. This is a sample that favours compounds with a hit; in the whole collection about 27% have one here.

SMILES | CYP2C19 activ | CYP2C19 inh | CYP2C9 inh | CYP2C9 activ | sEH inhibitor | sEH act
Cc1ccc(S(=O)(=O)NC(C)(C)CSc2nncn2N)cc1 | 0.4 | 59* | -10 | 1.1 | 9 | -14
O=C(NCc1ccccc1)C(=O)NCC1COc2ccccc2O1 (centres undefined) | . | . | . | . | -2 | 4
Cc1nc(-c2cccc(S(=O)(=O)N3CCCC(C)C3)c2)cs1 (centres undefined) | 0.9 | 14 | 28 | 0.7 | 0 | -2
CCc1ccc(NC2=NC(C(=O)NC3CCCCC3)CC(=O)N2)cc1 (centres undefined) | 1.2 | -17 | -24 | 1.2 | 4 | -1
COc1ccc(/C(N)=N/OC(=O)Cc2ccc(OC)c(OC)c2)cc1 | 0.8 | 16 | 65* | 0.4 | -14 | 12
CCOC(=O)CSc1n[nH]c(NC(=O)c2ccc(F)cc2)n1 | 0.5 | 53* | 21 | 0.8 | 1 | 0
Cc1nnc(SCC(=O)OC2CC(C)CCC2C(C)C)[nH]c1=O (centres undefined) | 0.7 | 32 | 88* | 0.1 | 6 | -7
CCCc1cc(=O)n2[nH]c(-c3ccc(OC)cc3)nc2n1 | 0.9 | 5 | 15 | 0.8 | 1 | -3
Cc1nc2cc(C(F)(F)F)ccc2n1C1CCN(CC(=O)NC(C)(C)C)CC1 | 0.7 | 33 | 12 | 0.9 | -4 | 2
O=C(c1cc2c(s1)-c1ccccc1OC2)N1CCCC1 | 0.6 | 40 | 3 | 1 | -3 | 2
CCCCCc1cc(O)c2c(C)cc(=O)oc2c1 | 0.3 | 70* | 59* | 0.4 | -3 | 2
CSc1ccc(-c2nnn(CC(=O)NCc3ccccc3)n2)cc1 | 0.7 | 34 | 33 | 0.7 | 3 | 2
CC(=O)N1N=C(c2ccncc2)OC12CCCC2 | 0.5 | 48 | 3 | 1 | 1 | -3
CC(C)(C)NS(=O)(=O)c1ccc(NS(C)(=O)=O)cc1 | 0.9 | 14 | 41 | 0.6 | -2 | 5
CN1CCN(CCC(=O)Nc2ccccc2Cl)CC1 | . | . | . | . | 1 | 0
CC(Sc1nc(NCc2ccccc2)nc(N2CCOCC2)n1)C(=O)Nc1ccccc1 (centres undefined) | 0.8 | 24 | 80* | 0.2 | 5 | -2
O=C(C/C=N/OCc1ccccc1F)c1cnc(-c2ccc(Cl)cc2)s1 | 0 | 96* | 49 | 0.5 | 12 | -12
COC(=O)c1c(-c2ccc(C)cc2)csc1NC(=O)Cc1ccc(OC)c(OC)c1 | 0.7 | 35 | 72* | 0.3 | 20 | -19
CCOc1ccc(N2C(=O)CC(n3ccc(C)n3)C2=O)cc1 (centres undefined) | . | . | . | . | 7 | -4
Cc1cc(C)c2c(c1)OC(O)(C(F)F)CC2=O (centres undefined) | 0.1 | 88* | -43 | 1.4 | . | .
CCCCOC1(c2ccccc2)NC(=S)NN=C1c1ccccc1 (centres undefined) | 0.2 | 79* | 95* | 0.1 | -1 | 0
CC1(C)N=C(SCC(=O)Nc2ccc(Cl)cc2Cl)C(c2ccccc2)=N1 | 0.5 | 55* | 62* | 0.4 | -2 | 2
CCc1cc2c3c(c(=O)oc2cc1O)CCCC3 | 0.4 | 62* | 72* | 0.3 | 13 | -12
Cc1ccc(-c2cc(C(F)(F)F)n3ncc(C(=O)NCc4ccco4)c3n2)cc1 | 0.7 | 32 | 54* | 0.5 | -13 | 12
CC(C)(C)c1ccc(S(=O)(=O)NCC(=O)N2CCN(C(=O)c3ccco3)CC2)cc1 | 0.7 | 29 | 43 | 0.6 | 7 | -9
Cc1ccc(C)c(N(CC(=O)NC2CCCC2)C(=O)c2cc3cc4cccc(C)c4nc3s2)c1 | 0.8 | 18 | 96* | 0 | 3 | -1
CCCCCCCC1(C)NC(=O)N(c2ccccc2)N1 (centres undefined) | 0.4 | 57* | 24 | 0.8 | -21 | 21
